Here are results for 54 compounds from PubChem BioAssay (EPA / NIEHS).

Inconclusive results are not listed. Active and inactive are the calls of the source. How the source made its calls: active means hit-call score of the fitted dose curve at least 0.9, where 1 is the maximum; inconclusive means response in the unintended direction; inactive means score below 0.9.

Test [1] can be described thus: TOX21_p53_BLA_p2_viability: Viability Assessment in the Tox21 HCT-116 p53 Agonism Beta-lactamase Assay, Phase 2 (AID 2283591).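 Further: compound exposure lasted 16 h at 37 °C; actives lower the ATP signal meaning cytotoxicity.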 An outline of the steps:
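HCT-116 p53-bla cells (4000/well) rested 5 h at 37C, then received compounds in DMSO (217-fold dilution) for 16 h at 37C, 5% CO2. After the CCF4 read, CellTiter-Glo was added; ATP luminescence was read after 30 min at room temperature.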

Test [2] has as its target Cellular tumor antigen p53 (Homo sapiens) (UniProt P04637). Put plainly: TOX21_p53_BLA_p3_ratio: Tox21 HCT-116 p53 Agonism Beta-lactamase Assay, Ratio, Phase 3 (AID 2283596). An outline of the steps:
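Cells were seeded at 4000/well, rested 5 h at 37C, then dosed with DMSO compound solutions (217-fold dilution) for 16 h. CCF4-AM substrate was loaded for 2 h at room temperature, and the 460/530 nm emission ratio was fitted for gain of signal versus DMSO.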

The nature of test [3]: TOX21_p53_BLA_p4_viability: Viability Assessment in the Tox21 HCT-116 p53 Agonism Beta-lactamase Assay, Phase 4 (AID 2283597).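 Further: hits lower the luminescence signal meaning cytotoxicity.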 An outline of the steps:
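Viability is taken as cellular ATP: after 16 h compound exposure of HCT116 cells and a 2 h room-temperature CCF4-AM substrate step, CellTiter-Glo reagent is added and luminescence is measured 30 min later.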

Test [4] concerns the target Cellular tumor antigen p53 (Homo sapiens) (UniProt P04637). Put plainly: TOX21_p53_BLA_p5_ratio: Tox21 HCT-116 p53 Agonism Beta-lactamase Assay, Ratio, Phase 5 (AID 2283599). In a few lines: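 HCT-116 cells carrying a p53-inducible beta-lactamase reporter were seeded at 4000 cells/well and dosed after 5 h with compound in DMSO (217-fold dilution). After 16 h at 37C, CCF4-AM substrate was added for 2 h, and the 460/530 nm emission ratio was scored as gain-of-signal versus DMSO.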

Test [5] has the same target. Put plainly: TOX21_p53_BLA_p4_ratio: Tox21 HCT-116 p53 Agonism Beta-lactamase Assay, Ratio, Phase 4 (AID 2283601). An outline of the steps: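 HCT116 cells carrying an inducible beta-lactamase reporter were plated at 4000 cells/well, rested 5 h, then exposed to compounds in DMSO (217-fold dilution) for 16 h at 37C. CCF4-AM substrate was loaded 2 h at room temperature; 460/530 nm emission ratio scored gain-of-signal versus DMSO.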

Test [6] can be described thus: TOX21_p53_BLA_p5_viability: Viability Assessment in the Tox21 HCT-116 p53 Agonism Beta-lactamase Assay, Phase 5 (AID 2283600). In a few lines: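 Viability is taken from cellular ATP content, measured by luciferase luminescence in the same wells after the beta-lactamase ratio read. Cells are seeded at 4000 per well and exposed to DMSO-dissolved compounds, diluted 217-fold, for 16 h.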

The target in test [7] is Estrogen receptor (Homo sapiens) (UniProt P03372). Put plainly: CCTE_Deisenroth_AIME_96WELL_LUC_Active: CCTE's 96-well Estrogen Receptor Transactivation Assay with AIME metabolic competence (ERTA luciferase; metabolism positive), Deisenroth Lab (AID 2284023). An outline of the steps: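 Metabolism-positive mode: induced rat hepatic S9 in alginate microspheres conditions test solutions (0.002 - 200 uM, 10 points) for 2 hours. VM7Luc4E2 ER luciferase reporter cells then exposed 24 h; positive-direction fit against 17beta-estradiol, n=4 typical.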

The target is the same in test [8]. Put plainly: CCTE_Deisenroth_AIME_96WELL_LUC_Inactive: CCTE's 96-well Estrogen Receptor Transactivation Assay without AIME metabolic competence (ERTA luciferase; metabolism negative), Deisenroth Lab (AID 2284025). In a few lines: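 Metabolism-negative arm: chemicals (0.002–200 uM, 10 points) incubated 2 h with alginate-water microspheres, then medium moved onto VM7Luc4E2 cells for 24 h luciferase read-out. Positive direction vs 17beta-estradiol; n≥4 experiments.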

A short description of test [9]: CCTE_Deisenroth_AIME_96WELL_CTox_Active: Cytotoxicity Assessment (CTOX) in CCTE's 96-well Estrogen Receptor Transactivation Assay with AIME metabolic competence (metabolism positive), Deisenroth Lab (AID 2284028). In a few lines:
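Cytotoxicity in VM7Luc4E2 breast cells after 24 h exposure to medium from a 2 h metabolic pre-incubation with induced rat hepatic S9 in alginate microspheres; fluorescent live-cell protease readout, 10-point series 0.002–200 uM, n=4.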

The nature of test [10]: CCTE_Deisenroth_AIME_96WELL_CTox_Inactive: Cytotoxicity Assessment (CTOX) in CCTE's 96-well Estrogen Receptor Transactivation Assay without AIME metabolic competence (metabolism negative), Deisenroth Lab (AID 2284029). An outline of the steps: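 Metabolism-negative mode: alginate-water lids without rat S9, 2 h pre-incubation of 10-point series (0.002 - 200 uM). Conditioned medium on VM7Luc4E2 cells 24 h; loss of fluorescent live-cell protease signal marks cytotoxicity.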

Sequence of Cellular tumor antigen p53 (Homo sapiens) (P04637 whole entry, looked up): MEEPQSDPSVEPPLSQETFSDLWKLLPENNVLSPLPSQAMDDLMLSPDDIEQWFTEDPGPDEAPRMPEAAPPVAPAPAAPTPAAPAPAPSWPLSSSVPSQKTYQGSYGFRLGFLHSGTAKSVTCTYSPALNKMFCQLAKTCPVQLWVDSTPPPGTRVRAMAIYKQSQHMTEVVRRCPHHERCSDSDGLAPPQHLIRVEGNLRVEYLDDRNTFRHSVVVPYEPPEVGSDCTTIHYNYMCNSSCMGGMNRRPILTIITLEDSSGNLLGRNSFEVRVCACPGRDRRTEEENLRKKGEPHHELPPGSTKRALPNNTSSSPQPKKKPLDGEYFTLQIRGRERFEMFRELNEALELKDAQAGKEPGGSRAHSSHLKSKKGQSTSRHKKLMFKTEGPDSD
Sequence of Estrogen receptor (Homo sapiens) (P03372 whole entry, looked up): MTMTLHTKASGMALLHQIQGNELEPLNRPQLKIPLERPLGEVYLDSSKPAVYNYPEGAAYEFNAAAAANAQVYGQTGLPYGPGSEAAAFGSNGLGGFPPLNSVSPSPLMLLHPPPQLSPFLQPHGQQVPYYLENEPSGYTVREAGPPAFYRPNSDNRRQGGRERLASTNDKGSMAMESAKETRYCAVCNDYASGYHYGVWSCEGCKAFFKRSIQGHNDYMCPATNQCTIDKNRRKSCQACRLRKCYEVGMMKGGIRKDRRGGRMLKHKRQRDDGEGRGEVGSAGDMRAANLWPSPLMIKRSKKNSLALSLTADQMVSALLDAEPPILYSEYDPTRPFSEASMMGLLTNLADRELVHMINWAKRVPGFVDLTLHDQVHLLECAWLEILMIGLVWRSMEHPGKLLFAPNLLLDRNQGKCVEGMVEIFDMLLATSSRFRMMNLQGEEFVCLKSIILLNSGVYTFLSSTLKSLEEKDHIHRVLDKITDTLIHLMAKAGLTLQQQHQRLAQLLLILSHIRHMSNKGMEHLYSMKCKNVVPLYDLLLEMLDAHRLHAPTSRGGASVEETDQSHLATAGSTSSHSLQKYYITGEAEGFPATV

As to `ClCC=CCCl`, the outcome in [1], in test [2], in [3], in test [4] and in [5] was inactive.
As for `O=C1c2ccccc2C(=O)c2cc(Cl)ccc21`, the call in test [1], in test [2], in [3] and in test [6] was inactive.
As for `CCN(CC)CCOC(=O)C(Cc1cccc2ccccc12)CC1CCCO1` (centres undefined), the result in [1], in test [2], in test [3] and in [5] was inactive.
As to `O=C(Nc1cccc2c(=O)cc(-c3nn[nH]n3)oc12)c1ccc(OCCCCc2ccccc2)cc1`, the compound was classed as inactive in test [1], in [2], in test [3] and in [6].
Turning to `CC(O)CN(CCCN(C)C)CCCN(C)C` (centres undefined), the call in test [1], in test [2], in test [4], in test [6] and in test [5] was inactive.
Consider `CCO[Si](OCC)(OCC)OCC`, for which the compound was called inactive in test [1], in [2], in [3], in test [4] and in test [5].
For the compound `O=C(O)COc1ccc2ccccc2c1`, the compound was classed as inactive in [1], in test [2], in [4], in test [6] and in [5].
As for `CC[N+](CC)(CC)CCOc1cccc(OCC[N+](CC)(CC)CC)c1OCC[N+](CC)(CC)CC`, the compound was classed as inactive in test [1], in [2], in test [3], in test [4] and in test [5].
For `O=C1OC(=O)c2ccccc21`, the outcome in test [1], in test [2], in test [3], in test [6] and in [5] was inactive.
As for `CC(C)CCCC(C)NC(C)C` (centres undefined), the compound was classed as inactive in test [1], in [2] and in test [4].
With `OCC1(CO)COCOC1`, the outcome in [1], in [2], in [4], in [6] and in [5] was inactive.
In the case of `COCCOCCOCCOCCO`, the call in [1], in test [2], in test [4] and in [5] was inactive.
Turning to `O=C1c2c(O)cccc2C([C@@H]2O[C@H](CO)[C@@H](O)[C@H](O)[C@H]2O)c2cc(CO)cc(O)c21` (some centres undefined), the call in [1], in [3], in [4], in test [6] and in test [5] was inactive.
Take `CC(=O)[C@@]1(O)CC[C@H]2[C@@H]3C[C@H](C)C4=CC(=O)CC[C@]4(C)[C@H]3CC[C@@]21C`: the outcome in test [1], in [3] and in [4] was inactive.
For `O=C1OC(=O)C2CCCCC12` (centres undefined), the outcome in test [1], in test [3] and in test [4] was inactive.
As for `CC(C)(c1cc(Br)c(OCC(Br)CBr)c(Br)c1)c1cc(Br)c(OCC(Br)CBr)c(Br)c1` (centres undefined), the result in test [1], in [3] and in [4] was inactive.
As to `CCC(Cc1c(I)cc(I)c(O)c1I)C(=O)O` (centres undefined), the compound was called inactive in test [1], in test [3] and in test [4].
`Cc1cccc(Nc2ccncc2S(=O)(=O)NC(=O)NC(C)C)c1`: the compound was classed as inactive in test [1], in test [3], in test [4], in test [6] and in test [5].
In the case of `CC(NN)c1ccccc1` (centres undefined), the outcome in [1], in test [2], in test [6] and in [5] was inactive.
Take `C1CCC2=NCCCN2CC1`: the outcome in [1], in test [3], in test [4] and in test [6] was inactive.
Take `CC(=O)C1CCCCC1=O` (centres undefined): the outcome in [1], in test [2] and in test [6] was inactive.
Regarding `CCCCCC`, the compound was called inactive in [1], in test [2], in [4] and in test [5].
Regarding `C(=C\c1ccccc1)/c1ccccc1`, the call in test [1], in [2], in test [6], in test [9] and in test [10] was inactive. Moreover, the AC50 (as a rule, the midpoint of the concentration-response curve, whichever way the signal moves) in [7] is 18 µM (active); in test [8], 44.6 µM (active).
Turning to `O=CNNC=O`, the compound was classed as inactive in test [1], in test [2], in test [4] and in test [5].
Consider `CC[N+](C)(C)c1cccc(O)c1`, for which the compound was classed as inactive in test [1], in test [2], in [4] and in test [5].
With `COc1cc2nc(N3CCN(C(=O)C4CCCO4)CC3)nc(N)c2cc1OC` (centres undefined), the call in test [1], in test [3], in test [4], in [6] and in test [5] was inactive.
Turning to `Cc1cscn1`, the compound was called inactive in test [1] and in test [3].
As for `CCN(CC)CCc1nc(-c2ccccc2)no1`, the compound was classed as inactive in test [1], in [2], in test [4] and in test [5].
With `CC(C)=CC(=O)C=C(C)C`, the outcome in [1], in test [3], in test [4] and in test [6] was inactive.
For the compound `N[C@@H](C(=O)N[C@@H]1C(=O)N2C(C(=O)O)=C(CSc3cn[nH]n3)CS[C@H]12)c1ccc(O)cc1`, the result in [1], in test [3], in test [4] and in test [6] was inactive.
As for `CC(=C(CCO)SSCC1CCCO1)N(C=O)Cc1cnc(C)nc1N` (centres undefined), the outcome in [1], in test [3] and in [4] was inactive.
Take `O=C(CN1CCN(Cc2ccc3c(c2)OCO3)CC1)N1c2ccccc2Sc2ccccc21`: the compound was called inactive in [1], in [3], in test [4], in test [6] and in test [5].
As to `CCC1=C(C)CN(C(=O)NCCc2ccc(S(=O)(=O)NC(=O)NC3CCC(C)CC3)cc2)C1=O` (centres undefined), the result in test [1], in test [3] and in test [4] was inactive.
As for `CC(=O)Nc1ccc(C)c(Cl)c1`, the result in test [1], in [3], in test [4] and in [6] was inactive.
Consider `COc1c(O)cc2c(c1O)[C@@H]1O[C@H](CO)[C@@H](O)[C@H](O)[C@H]1OC2=O`, for which the call in [1], in [2], in [4] and in test [5] was inactive.
As for `c1cnc(N2CCN(Cc3ccc4c(c3)OCO4)CC2)nc1`, the compound was called inactive in test [1] and in [3].
As for `NCC1CCC(C(=O)O)CC1` (centres undefined), the result in [1], in test [2], in test [4] and in test [5] was inactive.
As for `O=c1[nH]cnc2ccccc12`, the result in test [1], in test [3], in test [4], in test [6] and in test [5] was inactive.
In the case of `Clc1ccccc1-c1nc(-c2ccncc2)no1`, the outcome in test [1], in [3], in test [4] and in test [6] was inactive.
Take `CCn1cc(C(=O)O)c(=O)c2cnc(N3CCNCC3)nc21`: the outcome in test [1], in test [2] and in test [5] was inactive.
`c1ccc(COCc2ccccc2)cc1`: the compound was called inactive in test [1], in test [3] and in test [4].
As to `CC(C)CC=O`, the compound was called inactive in [1], in [3] and in test [4].
As for `CC(C(=O)O)c1ccc(/C=C2\CCCCC2=O)cc1` (centres undefined), the compound was called inactive in test [1], in test [2], in test [6] and in test [5].
On to `CC(C)CCCO`, for which the compound was classed as inactive in [1], in test [2] and in test [5].
With `O=C(CCC1CCN(Cc2ccccc2)CC1)c1ccc2c(c1)NCCCC2`, the compound was called inactive in [1], in test [3], in [4], in test [6] and in test [5].
Turning to `COc1ccccc1OCCNCC(O)COc1cccc2[nH]c3ccccc3c12` (centres undefined), the call in test [1], in [4] and in [6] was inactive. In addition, the AC50 is 36.8 µM (active) in [3] and 41.9 µM (active) in test [5].
Regarding `Cc1c(N)cccc1[N+](=O)[O-]`, the outcome in test [1], in [3], in [4] and in [6] was inactive.
On to `CN1CCCC(n2nc(Cc3ccc(Cl)cc3)c3ccccc3c2=O)CC1` (centres undefined), for which the outcome in test [1] and in test [3] was inactive.
As to `CC(C)(Sc1cc(C(C)(C)C)c(O)c(C(C)(C)C)c1)Sc1cc(C(C)(C)C)c(O)c(C(C)(C)C)c1`, the compound was classed as inactive in test [1], in test [3], in test [4] and in [6].
Regarding `C[C@H](O)CN(C)C`, the call in test [1], in [2], in [4] and in [5] was inactive.
Consider `Cc1ccccc1C(N)=O`, for which the call in [1], in test [2], in [6] and in test [5] was inactive.
For `CC(=O)Nc1ccc(OC(C)=O)cc1`, the call in [1], in test [4], in test [6] and in test [5] was inactive.
Turning to `Oc1ccc(-c2ccc(O)cc2)cc1`, the compound was classed as inactive in [1], in test [4] and in test [6]. In addition, the AC50 in test [5] is 46.8 µM (active).
`CO/N=C(/C(=O)N[C@@H]1C(=O)N2C(C(=O)OCOC(=O)C(C)(C)C)=C(C)CS[C@H]12)c1csc(N)n1`: the result in test [1], in test [3] and in test [6] was inactive.
